According to PubChem BioAssay AID2013 (Sanford-Burnham Center for Chemical Genomics, 2009):
About 370 (0.13%) of roughly 290,000 compounds were called active.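 Rule for the calls: active = spots per cell inhibited over 60%, with over 100 cells counted and total cytoplasm intensity under 500,000; inconclusive = wells with under 100 cells, flagged as likely toxic; inactive = the rest.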 The list comes from a sample in which actives are over-represented; it also holds similar structures and randomly drawn compounds. Results with a measured potency or affinity are listed apart.

The compounds below were run against G-protein coupled receptor 55 (Homo sapiens) (UniProt Q9Y2T6) (assay: inhibition of LPI-stimulated GPR55 beta-arrestin translocation – imaging, U2OS, beta-arrestin-GFP, LPI agonist, primary screen (AID 2013;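 note: U2OS cells stably carrying GPR55 and arrestin-GFP stimulated by 5 µM LPI near EC80; imaged beta-arrestin-GFP aggregate spots per cell after agonist stimulation; plate controls were LPI-stimulated DMSO wells for no effect and DMSO wells without LPI for full effect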)). Conditions: LPI antagonism, at 10 µM, active compounds read high.
G-protein coupled receptor 55 (Homo sapiens), sequence (Q9Y2T6 whole entry, looked up): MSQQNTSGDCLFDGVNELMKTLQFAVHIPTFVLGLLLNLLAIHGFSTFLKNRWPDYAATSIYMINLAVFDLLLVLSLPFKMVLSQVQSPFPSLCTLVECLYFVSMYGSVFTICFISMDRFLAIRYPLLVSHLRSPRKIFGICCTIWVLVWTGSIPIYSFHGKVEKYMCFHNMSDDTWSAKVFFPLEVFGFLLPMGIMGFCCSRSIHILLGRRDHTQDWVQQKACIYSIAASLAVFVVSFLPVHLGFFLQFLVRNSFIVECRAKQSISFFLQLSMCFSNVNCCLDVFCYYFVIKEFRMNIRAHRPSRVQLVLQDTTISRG
For `COc1cc(C(=O)NNC(=O)NC2CCCCC2)cc(OC)c1OC`, the inhibition was 8.5% (inactive). With `O=C(c1ccco1)N(CC1CCCO1)c1nc(-c2ccccc2)cs1` (stereo unspecified) the inhibition was -1.7% (inactive). `c1ccc(-c2ccccc2-c2nc(-c3ccncc3)no2)cc1` was tested, and the inhibition was 41.2% (inactive). For `O=Cc1cn(CC(=O)N2CCOCC2)c2ccccc12`, the inhibition was 6.5% (inactive). In the case of `O=C(NC12CC3CC(CC(C3)C1)C2)c1ccc(-c2ccc(Br)cc2)o1`, the inhibition is reported as 63.8% (active). `Cc1nc(-c2ccc([N+](=O)[O-])cc2)sc1C(=O)O` was tested, and the inhibition was 6.9% (inactive). `CC(=O)Nc1ccc(S(=O)(=O)NNC(=O)C2CCCCC2)cc1` was tested, and the inhibition was 0.1% (inactive). With `O=C(Nc1ccccc1N1CCOCC1)c1cccnc1Cl` the inhibition was 3.4% (inactive). `COc1ccc(C2CC(c3ccc(F)cc3)=NN2c2ccccc2)cc1OC` (stereo unspecified) was tested, and the inhibition was 1.5% (inactive). In the case of `Cc1cc(C)c(Nc2cc(S(=O)(=O)O)c(N)c3c2C(=O)c2ccccc2C3=O)c(C)c1`, the inhibition is reported as 66.8% (active). In the case of `COc1ccc(-c2nc(-c3cccc(C)c3)nc(Cl)c2C#N)cc1`, the inhibition is reported as 5.9% (inactive). For `O=C(CCc1ccccc1Cl)NC1CCCN(c2ccc(C(F)(F)F)cn2)C1` (stereo unspecified), the inhibition was 5% (inactive). In the case of `O=S(=O)(c1ccc(F)cc1)N1CCCc2ccccc21`, the inhibition is reported as 93.9% (active). In the case of `O=C1N=C(N2CCOCC2)S/C1=C\c1ccc(-c2ccccc2Cl)o1`, the inhibition is reported as -0.9% (inactive). For `Nn1c(CSc2nc3ccccc3o2)nnc1CSc1nc2ccccc2o1`, the inhibition was 2.1% (inactive). `COc1ccc(C(C)=O)cc1CSc1nnc(Nc2ccc(C)cc2C)s1` was tested, and the inhibition was 1.3% (inactive). For `COc1cccc(/C=N/NC(=O)c2cc(C34CC5CC(CC(C5)C3)C4)[nH]n2)c1`, the inhibition was 14.9% (inactive). `N#C/C(=C/c1cn[nH]c1-c1ccc(Br)cc1)C(=O)O` was tested, and the inhibition was 3% (inactive). In the case of `CN1CCN(CCCNC(=O)c2ccc(/C=C3\Sc4ccccc4N(Cc4ccc(F)cc4)C3=O)cc2)CC1`, the inhibition is reported as 6.1% (inactive). In the case of `CCc1oc(C(=O)O)cc1COC`, the inhibition is reported as 3.5% (inactive). `O=C(Nc1ccnc(=O)[nH]1)c1sc2ccccc2c1Cl` was tested, and the inhibition was 5.4% (inactive). For `CN(Cc1ccc(Cl)cc1Cl)C(=O)CNC(=O)c1ccco1`, the inhibition was 8.3% (inactive). For `COc1cccc(-c2csc(N3CCN(Cc4ccccc4)CC3)n2)c1`, the inhibition was -6.9% (inactive). `O=C(CSc1nnc(C2CCCCC2)n1Cc1ccccc1)NCc1ccco1` was tested, and the inhibition was -1.4% (inactive). In the case of `O=C(Nc1ccccc1O)c1ccc2c(c1)C(=O)N(Cc1ccco1)C2=O`, the inhibition is reported as 1.9% (inactive). In the case of `NC(=S)Cc1nc2n(n1)Cc1ccccc1-2`, the inhibition is reported as 5.2% (inactive). `C=CCN1C(=O)SC(Cc2cccc(OC)c2O)C1=O` (stereo unspecified) was tested, and the inhibition was -4.5% (inactive). In the case of `O=[N+]([O-])c1ccc(S(=O)(=O)NCCN2CCOCC2)cc1`, the inhibition is reported as 11.3% (inactive). In the case of `N#Cc1c(/N=C/c2ccccc2)oc(-c2ccccc2)c1-c1ccccc1`, the inhibition is reported as -11.7% (inactive). In the case of `COc1ccc(CNc2nc3c(c(C(F)(F)F)n2)CCCCC3)cc1`, the inhibition is reported as 13.2% (inactive). `CCCCNS(=O)(=O)c1cccc(S(=O)(=O)N2CCCC2)c1` was tested, and the inhibition was 11.2% (inactive). For `COc1ccc(/C=C(\C#N)C(=O)OCC(=O)Nc2ccc(-c3nc4ccc(C)cc4s3)cc2)cc1`, the inhibition was -6.4% (inactive). In the case of `N[C@@H](Cc1ccc(O)c(I)c1)C(=O)O`, the inhibition is reported as 8.6% (inactive). In the case of `COc1ccc(C)cc1Nc1n[n+](-c2ccccc2)c(-c2ccc(C(=O)O)cc2)s1`, the inhibition is reported as 4.6% (inactive). For `COc1cc(NS(=O)(=O)c2ccc(Nc3nc(-c4ccccn4)cs3)cc2)nc(OC)n1`, the inhibition was 2.2% (inactive). For `CCCN1C2CCCC1CC(NC(=O)c1cc(OC)cc(OC)c1)C2` (stereo unspecified), the inhibition was 4.9% (inactive). In the case of `O=c1[nH]c2ccccc2nc1-c1ccccc1`, the inhibition is reported as 5.1% (inactive). With `O=S(=O)(c1ccccc1F)N1CCC(c2nc3ccccc3[nH]2)CC1` the inhibition was -18.2% (inactive). `O=C(O)c1ccc(C2(c3ccc(C(=O)O)cc3)OC(=O)c3ccccc32)cc1` was tested, and the inhibition was -10.8% (inactive). With `Cc1c(Nc2cc(N3CCOCC3)c3nonc3c2[N+](=O)[O-])c(=O)n(-c2ccccc2)n1C` the inhibition was 18.1% (inactive). With `C=CCNC(=O)/C(C#N)=C/c1ccccc1[N+](=O)[O-]` the inhibition was 13.3% (inactive). `CCN1CC2=C(OC(N)=C(C#N)C2c2ccccc2)/C(=C\c2ccccc2)C1` (stereo unspecified) was tested, and the inhibition was 3.6% (inactive). With `O=C(Nc1ccccc1Cl)c1ccccc1` the inhibition was 3.2% (inactive). `CC(C)(C)n1nnnc1C(c1cccs1)N(Cc1cccnc1)CC1CCCO1` (stereo unspecified) was tested, and the inhibition was 4.3% (inactive). In the case of `COC(=O)C1=CN(C(C)C)C=C(C(=O)OC)C1c1cc(Br)c(OC)c(OC)c1`, the inhibition is reported as 0.5% (inactive). `Cc1ccccc1NC(=O)CCS(=O)(=O)c1cccc2nonc12` was tested, and the inhibition was 2.7% (inactive). For `C=CCNC(=O)c1ccc([N+](=O)[O-])c(Cl)c1`, the inhibition was -0.3% (inactive). With `COc1ccc[nH]c1=O` the inhibition was 0.4% (inactive). In the case of `Cc1ccc(C)c(NC(=O)c2ccccc2C(=O)c2ccccc2)c1`, the inhibition is reported as 79.4% (active). For `Cn1c(CSCc2ccccc2Cl)n[nH]c1=S`, the inhibition was -17.8% (inactive). For `CN1CC2(C)CN(C(c3ccccc3)c3ccccc3)CC(C)(C1)C2O` (stereo unspecified), the inhibition was 5.6% (inactive). For `CCCNc1nc(=S)n(-c2ccccc2)c(C)c1C(C)=O`, the inhibition was 4.7% (inactive). `O=C(/C=C/c1ccco1)Nc1ccccc1N1CCOCC1` was tested, and the inhibition was 10.8% (inactive). For `CC(C)(C)c1ccc(CN2C(=O)CSC2=O)cc1`, the inhibition was -2.7% (inactive). For `CCc1ccc2c(c1)cc(CN(C(=S)Nc1ccccc1C)C1CC1)c1nnnn12`, the inhibition was -0.7% (inactive). In the case of `CCCN1CNC(=S)N(c2ccccc2OC)C1`, the inhibition is reported as 10% (inactive). For `Cc1ccc(S(C)(=O)=NS(=O)(=O)c2cccc3nsnc23)cc1` (stereo unspecified), the inhibition was 5% (inactive). In the case of `C=CCNC(=O)C1CCC(=O)N1S(=O)(=O)c1ccc(C)cc1` (stereo unspecified), the inhibition is reported as 9.3% (inactive). With `O=C1CSC(c2cccc(Cl)c2Cl)N1c1ccccn1` (stereo unspecified) the inhibition was 13% (inactive). For `Cc1ccnc(NC2(C(F)(F)F)N=C(c3ccccc3)NC2=O)c1` (stereo unspecified), the inhibition was -6% (inactive). With `CCOC(=O)c1c(C)[nH]c(C)c1S(=O)(=O)NCCN1CCN(c2cc(Cl)ccc2C)CC1` the inhibition was 11.1% (inactive). For `CCOc1ccccc1NC(=O)Nc1ccc(Br)cn1`, the inhibition was 13.3% (inactive). In the case of `Cc1ccc(CSCCNC(=O)c2ccc(N(C)S(=O)(=O)c3ccccc3)cc2)cc1`, the inhibition is reported as 4.4% (inactive). With `CCN(CC1COc2ccccc2O1)C(=S)Nc1ccc(F)cc1` (stereo unspecified) the inhibition was 8.3% (inactive). For `CCOc1ccccc1NC(=O)NC1(C(=O)NCc2cccnc2)CCCCC1`, the inhibition was 3.3% (inactive). With `CC(=O)Nc1cccc(C(=O)OCC(=O)c2ccccc2Cl)c1` the inhibition was -0.6% (inactive). In the case of `Cc1ccc(CNC(=O)c2ccc(CS(=O)(=O)c3ccccc3C)o2)cc1`, the inhibition is reported as 7.3% (inactive). In the case of `Cc1ccc(NC(=O)c2ccccc2OCC(=O)c2ccccc2)cc1`, the inhibition is reported as -5.2% (inactive). For `COc1cccc(-c2cc(=O)c3cc(NC(=O)c4ccc(Cl)cc4)ccc3[nH]2)c1`, the inhibition was -2.5% (inactive). `COc1cc(-c2cc(C(=O)Nc3ccccc3N3CCOCC3)c3ccccc3n2)cc(OC)c1OC` was tested, and the inhibition was 17.1% (inactive). `CCc1nonc1NC(=O)c1oc2ccccc2c1C` was tested, and the inhibition was 10% (inactive). With `Nc1ccc(C2(c3ccc(N)cc3)OC(=O)c3ccccc32)cc1` the inhibition was 4% (inactive). `C1CN(c2nc(N3CCOCC3)nc(N3CCOCC3)n2)CCO1` was tested, and the inhibition was 8.7% (inactive). In the case of `OC(CNCCc1ccc(C(F)(F)F)cc1)COc1ccc2ccccc2c1` (stereo unspecified), the inhibition is reported as 30.5% (inactive). In the case of `COc1ccccc1N1CCN(C(=O)NC23CC4CC(CC(C4)C2)C3)CC1`, the inhibition is reported as 6.5% (inactive). In the case of `COc1ccc(C2Nc3cc(OC)ccc3-n3cccc32)cc1` (stereo unspecified), the inhibition is reported as 8.6% (inactive). For `CCCCC1(CC(=O)OCC)C(=O)N(c2ccccc2)N(c2ccccc2)C1=O`, the inhibition was 17.5% (inactive). With `COC(=O)c1ccc(C#Cc2ccccc2)o1` the inhibition was -12.1% (inactive). In the case of `CCOc1cccc(OCCNC2CCCC2)c1`, the inhibition is reported as -14.7% (inactive). `CSc1ccccc1C(=O)NCc1cccnc1` was tested, and the inhibition was -2.4% (inactive). `O=C(O)c1cc(Nc2cc(Cl)c3nonc3c2[N+](=O)[O-])ccc1O` was tested, and the inhibition was -3.1% (inactive). `COCc1nnc(NC(=O)C2CC(=O)N(C3CCCC3)C2)s1` (stereo unspecified) was tested, and the inhibition was 8.2% (inactive). `O=C(Nc1ccc(Nc2ccccc2)cc1)c1ccc(Cl)c([N+](=O)[O-])c1` was tested, and the inhibition was 12% (inactive). In the case of `COc1ccc2cc(C(=O)N/N=C/c3sc4ccccc4c3O)ccc2c1`, the inhibition is reported as 4.9% (inactive). With `C#CCOCCOCCOCCNc1nc(N2CCN(C(=O)[C@H](Cc3cc4ccccc4[nH]3)n3cc([C@@H](N)C(C)CC)nn3)CC2)nc(N2CCN(C(=O)[C@H](CCCCN)n3cc([C@@H](N)CC(C)C)nn3)CC2)n1` (stereo partly specified) the inhibition was 22.1% (inactive). For `Cc1cc(SCc2ccc(Br)cc2)nc(=O)[nH]1`, the inhibition was -5.2% (inactive). `CC(=O)N1CCN(S(=O)(=O)c2ccc(C)cc2)C1c1ccc(N(C)C)cc1` (stereo unspecified) was tested, and the inhibition was 3.3% (inactive). With `CC(=O)C1=C(C)NC(SCC(=O)c2ccccc2)=C(C#N)C1c1ccco1` (stereo unspecified) the inhibition was 16.3% (inactive). In the case of `CNS(=O)(=O)c1ccc(Oc2ccc(S(=O)(=O)NC)cc2)cc1`, the inhibition is reported as 19% (inactive). For `Nc1cc(=O)[nH]c(SC/C=C/c2ccccc2)n1`, the inhibition was -21.6% (inactive). In the case of `O=C1c2ccccc2C(=O)N1Cc1cc(-c2ccccc2)no1`, the inhibition is reported as -7.7% (inactive). `Cc1cnc(NC(=O)NCC2CCCC(CNC(=O)Nc3ncc(C)s3)C2)s1` (stereo unspecified) was tested, and the inhibition was -6.9% (inactive). For `COc1ccc(NC(=O)CN2CCN(C3c4ccccc4-c4ccccc43)CC2)cc1`, the inhibition was 9.6% (inactive). With `CCOC(=O)c1c(-c2ccccc2)oc2ccc(O)c(CN3CCCC3)c12` the inhibition was -1.6% (inactive). In the case of `CC(C)(C)c1csc(NC(=O)CSc2nc3ccccc3c(=O)[nH]2)n1`, the inhibition is reported as -12.6% (inactive). In the case of `CC(=O)NC1=NC(=O)/C(=C/c2cc(C)n(-c3cccc(C(=O)O)c3)c2C)S1`, the inhibition is reported as -3.4% (inactive).
